According to PubChem BioAssay (NCATS):
Records with an inconclusive call do not appear. A call without a number means that no potency is given here. Active and inactive are the calls of the source. The call rests on the fitted dose curve; in most records, active means well fitted cell-killing curve with a large enough effect; inconclusive means small, poorly fitted or top-dose-only effect; inactive means flat fitted curve, though single readings scatter.
Potency means the concentration at half of the fitted maximal effect.

Assay: Cell Viability - LYMP2-011 (AID 969); further: nearly all actives have a fitted effect of over 60% in size
Details: LYMP2-011 lymphoblastoid cells viability; series mostly up to 92.2 µM
Method in brief: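 Acute toxicity is scored as a concentration-dependent drop in intracellular ATP of a human lymphoblastoid line after 24 hr treatment. Values are AC50s modeled with the Hill equation.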
With `CC(=O)Nc1ccc(C)cc1` the Potency was “inactive”.
In the case of `O=C1OC(=O)c2c(Br)c(Br)c(Br)c(Br)c21`, the Potency is reported as “inactive”.
With `O=C(O)CNC(=O)c1ccc([N+](=O)[O-])cc1` the Potency was “inactive”.
For `Cc1ccccc1C=O`, the Potency was “inactive”.
In the case of `CNc1ccccc1`, the Potency is reported as “inactive”.
In the case of `Cc1cccc(C(=O)O)c1`, the Potency is reported as “inactive”.
In the case of `CC1CCC2CC1C2(C)C` (configuration not stated), the Potency is reported as “inactive”.
In the case of `CC(C)C=O`, the Potency is reported as “inactive”.
With `O=Cc1ccc(CO)o1` the Potency was “inactive”.
In the case of `O=[N+]([O-])c1ccccc1CCO`, the Potency is reported as “inactive”.
With `O=Cc1c(Cl)cccc1Cl` the Potency was “inactive”.
For `CCCCC(CC)COCC1CO1` (configuration not stated), the Potency was “inactive”.
For `CC(CCl)OC(C)CCl` (configuration not stated), the Potency was “inactive”.
For `COc1ccc(N)c(C)c1`, the Potency was “inactive”.
For `CC=C(Cl)Cl`, the Potency was “inactive”.
For `O=[N+]([O-])c1c(Cl)cc(Cl)cc1Cl`, the Potency was “inactive”.
In the case of `CCOC(C)(C)C`, the Potency is reported as “inactive”.
In the case of `COCCOC(=O)c1ccccc1C(=O)OCCOC`, the Potency is reported as “inactive”.
For `CSCCC=O`, the Potency was “inactive”.
With `CCCCC(C=O)CC` (configuration not stated) the Potency was “inactive”.
With `Cc1nc2ccc(Cl)cc2[nH]1` the Potency was “inactive”.
In the case of `CC(O)COC(C)(C)C` (configuration not stated), the Potency is reported as “inactive”.
With `CC1=C(/C=C/C(C)=C/C=C/C(C)=C\C=O)C(C)(C)CCC1` the Potency was 50.1 µM (active).
With `[O-]/[N+](=N\O)c1ccccc1` the Potency was “inactive”.
In the case of `Cc1ccc2oc(=O)ccc2c1`, the Potency is reported as “inactive”.
In the case of `CC(=O)c1ccccc1[N+](=O)[O-]`, the Potency is reported as “inactive”.
With `Cc1ccc(C(C)(C)C)cc1` the Potency was “inactive”.
With `O=[N+]([O-])c1ccc2nc[nH]c2c1` the Potency was “inactive”.
In the case of `O=C(O)c1ccc(Cl)c(Cl)c1`, the Potency is reported as “inactive”.
In the case of `Cc1cccc2ccccc12`, the Potency is reported as “inactive”.
In the case of `CC(C)N(C)C`, the Potency is reported as “inactive”.
For `Clc1ccccn1`, the Potency was “inactive”.

Assay: Cell Viability - LYMP2-013 (AID 970);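 further: cells exposed to compound for 24 h at 37 °C; nearly all actives have a fitted effect of over 55% in size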
Details: LYMP2-013 lymphoblastoid cells viability; series mostly up to 92.2 µM
Method in brief: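 Acute toxicity was measured in human lymphoblastoid cells (2500/well) exposed to compound titrations for 24 hr, with ATP luminescence (CellTiter-Glo) as read-out and AC50 fitted by Hill equation.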
With `CC(=O)Nc1ccc(C)cc1` the Potency was “inactive”.
For `O=C1OC(=O)c2c(Br)c(Br)c(Br)c(Br)c21`, the Potency was “inactive”.
In the case of `O=C(O)CNC(=O)c1ccc([N+](=O)[O-])cc1`, the Potency is reported as “inactive”.
In the case of `Cc1ccccc1C=O`, the Potency is reported as “inactive”.
In the case of `CNc1ccccc1`, the Potency is reported as “inactive”.
In the case of `Cc1cccc(C(=O)O)c1`, the Potency is reported as “inactive”.
In the case of `CC1CCC2CC1C2(C)C` (configuration not stated), the Potency is reported as “inactive”.
For `CC(C)C=O`, the Potency was “inactive”.
In the case of `O=Cc1ccc(CO)o1`, the Potency is reported as “inactive”.
With `O=[N+]([O-])c1ccccc1CCO` the Potency was “inactive”.
With `CCCCCCC=O` the Potency was “inactive”.
In the case of `CCCCC(CC)COCC1CO1` (configuration not stated), the Potency is reported as “inactive”.
In the case of `CC(CCl)OC(C)CCl` (configuration not stated), the Potency is reported as “inactive”.
In the case of `COc1ccc(N)c(C)c1`, the Potency is reported as “inactive”.
With `CC=C(Cl)Cl` the Potency was “inactive”.
In the case of `O=[N+]([O-])c1c(Cl)cc(Cl)cc1Cl`, the Potency is reported as “inactive”.
For `CCC(C)(C)C(=O)O`, the Potency was “inactive”.
In the case of `CCOC(C)(C)C`, the Potency is reported as “inactive”.
For `CC(C)(O)CCC(C)(C)O`, the Potency was “inactive”.
In the case of `O=Nc1ccc(NO)cc1`, the Potency is reported as 50.1 µM (active).
With `COCCOC(=O)c1ccccc1C(=O)OCCOC` the Potency was “inactive”.
With `C=C(C)C1CC=C(C)C(OC(C)=O)C1` (configuration not stated) the Potency was “inactive”.
In the case of `CSCCC=O`, the Potency is reported as “inactive”.
With `CCCCC(C=O)CC` (configuration not stated) the Potency was “inactive”.
With `Cc1nc2ccc(Cl)cc2[nH]1` the Potency was “inactive”.
In the case of `CC(O)COC(C)(C)C` (configuration not stated), the Potency is reported as “inactive”.
In the case of `CCOCC(=O)O`, the Potency is reported as “inactive”.
In the case of `CC1=C(/C=C/C(C)=C/C=C/C(C)=C\C=O)C(C)(C)CCC1`, the Potency is reported as 50.1 µM (active).
For `[O-]/[N+](=N\O)c1ccccc1`, the Potency was “inactive”.
With `Cc1ccc2oc(=O)ccc2c1` the Potency was “inactive”.
For `CC(=O)c1ccccc1[N+](=O)[O-]`, the Potency was “inactive”.
For `Cc1ccc(C(C)(C)C)cc1`, the Potency was “inactive”.
With `O=[N+]([O-])c1ccc2nc[nH]c2c1` the Potency was “inactive”.
In the case of `CC(C)N=C=NC(C)C`, the Potency is reported as “inactive”.
For `O=C(O)c1ccc(Cl)c(Cl)c1`, the Potency was “inactive”.
In the case of `Cc1cccc2ccccc12`, the Potency is reported as “inactive”.
For `CC(C)N(C)C`, the Potency was “inactive”.
For `Clc1ccccn1`, the Potency was “inactive”.

Assay: Cell Viability - LYMP2-015 (AID 971); further: nearly all actives have a fitted effect of over 55% in size
Details: LYMP2-015 lymphoblastoid cell viability; series mostly up to 92.2 µM
Method in brief: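 Acute toxicity was scored as a concentration-dependent drop in intracellular ATP in lymphoblastoid cells after 24 hr compound exposure in complete medium. Detection used CellTiter-Glo luciferase luminescence.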
For `CC(=O)Nc1ccc(C)cc1`, the Potency was “inactive”.
With `O=C1OC(=O)c2c(Br)c(Br)c(Br)c(Br)c21` the Potency was “inactive”.
For `O=C(O)CNC(=O)c1ccc([N+](=O)[O-])cc1`, the Potency was “inactive”.
With `Cc1ccccc1C=O` the Potency was “inactive”.
In the case of `CNc1ccccc1`, the Potency is reported as “inactive”.
With `Cc1cccc(C(=O)O)c1` the Potency was “inactive”.
For `CC1CCC2CC1C2(C)C` (configuration not stated), the Potency was “inactive”.
With `CC(C)C=O` the Potency was “inactive”.
In the case of `O=Cc1ccc(CO)o1`, the Potency is reported as “inactive”.
With `O=[N+]([O-])c1ccccc1CCO` the Potency was “inactive”.
With `CCCCCCC=O` the Potency was “inactive”.
With `CCCCC(CC)COCC1CO1` (configuration not stated) the Potency was “inactive”.
With `CC(CCl)OC(C)CCl` (configuration not stated) the Potency was “inactive”.
With `COc1ccc(N)c(C)c1` the Potency was “inactive”.
In the case of `CC=C(Cl)Cl`, the Potency is reported as “inactive”.
In the case of `O=[N+]([O-])c1c(Cl)cc(Cl)cc1Cl`, the Potency is reported as “inactive”.
For `CCC(C)(C)C(=O)O`, the Potency was “inactive”.
For `CCOC(C)(C)C`, the Potency was “inactive”.
For `CC(C)(O)CCC(C)(C)O`, the Potency was “inactive”.
With `COCCOC(=O)c1ccccc1C(=O)OCCOC` the Potency was “inactive”.
For `C=C(C)C1CC=C(C)C(OC(C)=O)C1` (configuration not stated), the Potency was “inactive”.
For `CSCCC=O`, the Potency was “inactive”.
With `CCCCC(C=O)CC` (configuration not stated) the Potency was “inactive”.
For `Cc1nc2ccc(Cl)cc2[nH]1`, the Potency was “inactive”.
With `CC(O)COC(C)(C)C` (configuration not stated) the Potency was “inactive”.
In the case of `CCOCC(=O)O`, the Potency is reported as “inactive”.
For `CC1=C(/C=C/C(C)=C/C=C/C(C)=C\C=O)C(C)(C)CCC1`, the Potency was 39.8 µM (active).
For `[O-]/[N+](=N\O)c1ccccc1`, the Potency was “inactive”.
For `Cc1ccc2oc(=O)ccc2c1`, the Potency was “inactive”.
In the case of `CC(=O)c1ccccc1[N+](=O)[O-]`, the Potency is reported as “inactive”.
With `Cc1ccc(C(C)(C)C)cc1` the Potency was “inactive”.
With `O=[N+]([O-])c1ccc2nc[nH]c2c1` the Potency was “inactive”.
With `CC(C)N=C=NC(C)C` the Potency was “inactive”.
In the case of `O=C(O)c1ccc(Cl)c(Cl)c1`, the Potency is reported as “inactive”.
In the case of `Cc1cccc2ccccc12`, the Potency is reported as “inactive”.
In the case of `CC(C)N(C)C`, the Potency is reported as “inactive”.
With `Clc1ccccn1` the Potency was “inactive”.
